Data from PubChem BioAssay (NCI).
The panel holds about 83,000 compounds, 20% with a hit somewhere; the sample as a whole holds those more often.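 For each line, cells grew in 96-well plates with the test compound present at a single concentration for 48 hours.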 Values without a mark were called inactive. Activity calls are given as the source filed them. How the source made its calls: active means growth percent below 10; inactive means the rest.

Experiments:
Assay in all cases: NCI-60 one-dose screen, 48 h (100 = growth as untreated, 0 = no growth, -100 = all killed)
Conditions in all cases: 10 µM unless noted
NCI-H23 lung = test system: NCI-H23 lung
NCI-H226 lung = test system: NCI-H226 lung
NCI-H322M lung = test system: NCI-H322M lung
HOP-62 NSCLC = test system: HOP-62 NSCLC
NCI-H460 lung = test system: NCI-H460 lung
HOP-92 NSCLC = test system: HOP-92 NSCLC
NCI-H522 lung = test system: NCI-H522 lung
A549/ATCC NSCLC = test system: A549/ATCC NSCLC
786-0 renal = test system: 786-0 renal
COLO 205 colon = test system: COLO 205 colon

| Compound | growth (NCI-H23 lung) | growth (NCI-H226 lung) | growth (NCI-H322M lung) | growth (HOP-62 NSCLC) | growth (NCI-H460 lung) | growth (HOP-92 NSCLC) | growth (NCI-H522 lung) | growth (A549/ATCC NSCLC) | growth (786-0 renal) | growth (COLO 205 colon) |
| --- | --- | --- | --- | --- | --- | --- | --- | --- | --- | --- |
| COc1ccc(S(=O)(=O)NCCNc2nccc(-c3c(-c4cccc(F)c4)nc4sccn34)n2)cc1 | 56.3% | 28.1% | 63% | 73.4% | 29% | 71.8% | 48.1% | 22.5% | 43.1% | 21.7% |
| Cc1c(C(=O)NC(Cc2ccccc2)C(O)C(=O)NCc2ccc(F)cc2)[nH]c2ccccc2c1=O (stereo not given) | 99.8% | 105% | 101% | 99.2% | 104% | 108% | 93.5% | 101% | 104% | 111% |
| CCc1ccccc1NC(=O)/C(C#N)=C/c1ccc(OC)cc1 | 98.2% | 97.5% | 87.8% | 96% | 104% | 86.9% | 91.4% | 94% | 107% | 119% |
| Cc1ccc(C(=O)COc2cccc(/C=C3\Oc4ccccc4C3=O)c2)cc1 | 90.5% | 80.9% | 101% | 97.1% | 119% | 89.8% | 78.2% | 96.9% | 97.6% | 115% |
| CCc1ccccc1-n1c(-c2ccc(Cl)cc2)cc(-c2ccc(OC)cc2)c(C#N)c1=O | 102% | 108% | 126% | 103% | 99.7% | 63.5% | 84.8% | 103% | 92% | 117% |
| C[n+]1cccc(CC(=O)NO)c1 | 102% | 89.3% | 97.2% | 92.7% | 101% | 82.5% | 84.6% | 68.1% | 106% | 97.7% |
| CC(C)(C)C(CCc1ccc(Cl)cc1)N1CCN(C2CCCCC2)CC1 (stereo not given) | 47.5% | 78.5% | 82.8% | 47.5% | 25.2% | 45.3% | 41% | 24.9% | 42.4% | 33.7% |
| CN1CCN(CCCOc2ccc3nc(Nc4ccc(F)c(F)c4)ccc3c2)CC1 | 51.5% | 62.9% | 68% | 22.5% | 7.51% (active) | 5.74% (active) | -50.4% (active) | 16.1% | 2.05% (active) | -72% (active) |
| O=C1/C(=C/c2ccc(Br)cc2)C=C(c2ccccc2)N1CCc1ccccc1 | 40% | -1.06% (active) | 54.3% | -56.9% (active) | 25.6% | -13.9% (active) | 31.2% | 8.19% (active) | -8.73% (active) | 30.4% |
| CCCCn1c(=O)c2c(nc3n2CCCN3CCc2ccc(OCC(=O)NCCN(CC)CC)cc2)n(CCCC)c1=O | 68.7% | 72.9% | 94.4% | 56.1% | 56.9% | 27.8% | 44.1% | 64.2% | 11.3% | 25.7% |
| Cc1ccc(-c2c(-c3ccccc3)c(=O)oc3ccc(C)cc23)cc1 | 96.1% | 89.6% | 97.8% | 101% | 93.8% | 84% | 107% | 91% | 105% | 91.4% |
| Nc1ccc2c(c1)c(N)nn2C(=O)Nc1ccc(Cc2ccccc2)cc1 | 82.1% | 72.5% | 81.2% | 82.7% | 44.5% | 98.2% | 88.3% | 52.3% | 84.3% | 107% |
| COC(=O)c1ccc(C2Nc3ccc(S(=O)(=O)Nc4ccc(C)c(C)c4)cc3C3OCCC23)cc1 (stereo not given) | 59.5% | 85.9% | 96% | 87.3% | 86% | 66% | 52.6% | 78.8% | 93.9% | 94% |
| COC(=O)[C@]12CC[C@@H](C)[C@H](C)[C@@H]1C1=CC[C@@H]3[C@@]4(C)C(C=O)=C[C@@](C)(COS(C)(=O)=O)[C@@H]4C(=O)C[C@@]3(C)[C@]1(C)CC2 | 35.3% | 67.2% | 89.2% | 41.7% | 42.4% | 39.8% | 22.2% | 27.6% | 40.7% | 32.1% |
| COC(=O)[C@]12CC[C@@H](C)[C@H](C)[C@@H]1C1=CC[C@@H]3[C@@]4(C)C(C=O)=C[C@@](C)(COS(C)(=O)=O)C4[C@H](O)C[C@@]3(C)[C@]1(C)CC2 (stereo not given in full) | -50.1% (active) | -67.2% (active) | -1.44% (active) | -63.6% (active) | -58.2% (active) | -74.3% (active) | -82.6% (active) | -67.1% (active) | -91.5% (active) | -70.8% (active) |
| COc1nc(N(C)O)nc(N(C)O)n1 | 43.9% | 49.3% | 37.7% | 26.6% | 8.71% (active) | 52.8% | 56.5% | 33.7% | 8.76% (active) | 19.6% |
| CCC(CO)Nc1nc2ccc(Cl)cc2c2ccccc12 (stereo not given) | 73.9% | 65.3% | 47.2% | 60.3% | 25.1% | 48.9% | 58.6% | 55.3% | 41.6% | 86.4% |
| CC(C)=C[C@@H]1c2c(c3ccccc3n(C)c2=O)O[C@H]2c3c(c4ccccc4n(C)c3=O)OC(C)(C)[C@@H]12 | 99.6% | 101% | 112% | 115% | 75.3% | -4.59% (active) | 53.4% | 89.3% | 93.5% | 95.3% |
| COC(=O)[C@]12CC[C@@H](C)[C@H](C)[C@@H]1C1=CC[C@@H]3[C@@]4(C)C(C=O)=C[C@@](C)(COC(=O)c5ccco5)[C@@H]4C(=O)C[C@@]3(C)[C@]1(C)CC2 | 26.3% | 22.5% | 69.6% | 31.6% | 18.1% | 31.8% | 10.7% | 10.1% | 43.4% | -59.5% (active) |
| Cc1cc(=O)oc2c1ccc1oc(C#N)c(C)c12 | 97.9% | 107% | 98.9% | 103% | 108% | 82% | 102% | 99.8% | 84.9% | 121% |
| Cc1cc(NCCCCNc2ccnc3cc(Cl)ccc23)nc(Nc2ccc(C(=O)N3CCCC3)cc2)n1 | 81.4% | 108% | 67.6% | 92.5% | 18.1% | 72.6% | 26.5% | 24% | 68.4% | -42.8% (active) |
| N#Cc1nc(C#N)c(Sc2ccccc2)c(Sc2ccccc2)c1Sc1ccccc1 | -42.1% (active) | 3.05% (active) | 23.9% | -46% (active) | -44.7% (active) | -31.7% (active) | -67.2% (active) | 3.65% (active) | -55.9% (active) | -88.2% (active) |
| Cc1c(Cl)cc(-n2c(=O)c3ccccc3c3ccccc3c2=O)cc1Cl | 97.6% | 108% | 87.3% | 92.6% | 111% | 98.4% | 98.7% | 102% | 98.6% | 98.2% |
| N#CCN1C(=O)C2C3=C(CCCC3)SC2N=C1CN1CCCC1 (stereo not given) | 97.9% | 87.5% | 91.2% | 89.6% | 117% | -1.97% (active) | 92.5% | 93.1% | 92% | 122% |
| Cc1nc2ccccc2c(/C=C/c2ccc(Cl)cc2)c1C(=O)/C=C/c1ccc(F)cc1 | 17.3% | -8.4% (active) | 51.8% | 3.74% (active) | -66.9% (active) | 66.3% | 1.17% (active) | 74.6% | -24.7% (active) | 13.9% |
| CCC1(C2CCCC2)NC(=O)NC1=O (stereo not given) | 93.5% | 101% | 106% | 115% | 102% | 78.1% | 103% | 104% | 94.1% | 108% |
| C=C(C)[C@@H]1CC[C@]2(C)[C@H](CC=C3[C@@H]4CC(C)(C)CC[C@]4(C(N)=O)CC[C@]32C)[C@@]1(C)CCC#N | 27.9% | 49.7% | 72.1% | 56.7% | 12.8% | 32% | 7.77% (active) | 17.6% | 26.1% | -12.1% (active) |
